In all, about 5,500 compounds went through this assay and about 2,000 (36%) were called active. Inconclusive results (about 18%) are left out. Cut-off read from the data, not from the text of the source: active = normalized growth mostly below about 0.91 (no sharp cut-off); inconclusive = no clear call, values can overlap the other calls; inactive = mostly above about 0.92. The list shows a part of the results.
Experiment: chemical genetic growth profiling, strain panel (AID 1159580);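 note: tested at 20 µM; growth read once vehicle control cultures reached saturation at 30 °C; 1 = growth at the plate median or of vehicle wells; lower values mean less growth of the strain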
Settings: growth OD

Measured: normalized growth

COc1c(C)c2c(c(C)c1Cl)Oc1c(Cl)c(OC)c(Cl)c(C)c1C(=O)O2
inactive: S. cerevisiae deletion strains, locus YAL013W, strain DEP1, stronger effect = lower value 0.992 | S. cerevisiae deletion strains, locus YBR021W, strain FUR4, stronger effect = lower value 1.05 | S. cerevisiae deletion strains, locus YBR229C, strain ROT2, stronger effect = lower value 1.01 | S. cerevisiae deletion strains, locus YCL029C, strain bik1, stronger effect = lower value 1.02 | S. cerevisiae deletion strains, locus YDL035C, strain GPR1, stronger effect = lower value 1.01 | S. cerevisiae deletion strains, locus YDL074C, strain BRE1, stronger effect = lower value 1 | S. cerevisiae deletion strains, locus YDL101C, strain DUN1, stronger effect = lower value 1.01 | S. cerevisiae deletion strains, locus YDL134C, strain PPH21, stronger effect = lower value 1.01 | S. cerevisiae deletion strains, locus YDL185W, strain tfp1, stronger effect = lower value 1.02 | S. cerevisiae deletion strains, locus YDL192W, strain arf1, stronger effect = lower value 1.02 | S. cerevisiae deletion strains, locus YDR101C, strain arx1, stronger effect = lower value 1.01 | S. cerevisiae deletion strains, locus YDR150W, strain NUM1, stronger effect = lower value 1.02 | S. cerevisiae deletion strains, locus YDR162C, strain NBP2, stronger effect = lower value 0.987 | S. cerevisiae deletion strains, locus YDR318W, strain mcm21, stronger effect = lower value 1.03 | S. cerevisiae deletion strains, locus YDR388W, stronger effect = lower value 1.01 | S. cerevisiae deletion strains, locus YDR502C, strain sam2, stronger effect = lower value 1.01 | S. cerevisiae deletion strains, locus YEL061C, strain CIN8, stronger effect = lower value 1.01 | S. cerevisiae deletion strains, locus YER110C, stronger effect = lower value 1.02 | S. cerevisiae deletion strains, locus YER155C, strain BEM2, stronger effect = lower value 1.01 | S. cerevisiae deletion strains, locus YER167W, strain BCK2, stronger effect = lower value 1.03 | S. cerevisiae deletion strains, locus YGL078C, strain dbp3, stronger effect = lower value 1.01 | S. cerevisiae deletion strains, locus YGL086W, strain mad1, stronger effect = lower value 1.02 | S. cerevisiae deletion strains, locus YGL248W, strain PDE1, stronger effect = lower value 1.02 | S. cerevisiae deletion strains, locus YGR078C, strain PAC10, stronger effect = lower value 1.01 | S. cerevisiae deletion strains, locus YGR135W, strain pre9, stronger effect = lower value 1 | S. cerevisiae deletion strains, locus YGR229C, strain SMI1, stronger effect = lower value 0.991 | S. cerevisiae deletion strains, locus YGR252W, strain gcn5, stronger effect = lower value 1.05 | S. cerevisiae deletion strains, locus YHR030C, strain SLT2, stronger effect = lower value 1.02 | S. cerevisiae deletion strains, locus YHR079C, strain IRE1 (second series), stronger effect = lower value 1.03 | S. cerevisiae deletion strains, locus YHR094C, strain hxt1, stronger effect = lower value 1.01 | S. cerevisiae deletion strains, locus YHR129C, strain ARP1, stronger effect = lower value 1.02 | S. cerevisiae deletion strains, locus YHR200W, strain rpn10, stronger effect = lower value 1.02 | S. cerevisiae deletion strains, locus YIL066C, strain RNR3, stronger effect = lower value 1 | S. cerevisiae deletion strains, locus YIL073C, strain SPO22, stronger effect = lower value 1.08 | S. cerevisiae deletion strains, locus YIL125W, strain kgd1, stronger effect = lower value 1.02 | S. cerevisiae deletion strains, locus YIR030C, strain dcg1, stronger effect = lower value 1.01 | S. cerevisiae deletion strains, locus YJL095W, strain BCK1, stronger effect = lower value 1.02 | S. cerevisiae deletion strains, locus YJL134W, strain LCB3, stronger effect = lower value 1.01 | S. cerevisiae deletion strains, locus YJL168C, strain set2, stronger effect = lower value 1.01 | S. cerevisiae deletion strains, locus YJL187C, strain SWE1 (second series), stronger effect = lower value 1.01 | S. cerevisiae deletion strains, locus YJR043C, strain POL32, stronger effect = lower value 1.04 | S. cerevisiae deletion strains, locus YJR075W, strain HOC1, stronger effect = lower value 1.01 | S. cerevisiae deletion strains, locus YKL009W, strain mrt4, stronger effect = lower value 1.03 | S. cerevisiae deletion strains, locus YKL068W, stronger effect = lower value 1.01 | S. cerevisiae deletion strains, locus YKL085W, strain MDH1 (second series), stronger effect = lower value 1.02 | S. cerevisiae deletion strains, locus YKL085W, strain MDH1, stronger effect = lower value 1.02 | S. cerevisiae deletion strains, locus YKL190W, strain CNB1, stronger effect = lower value 1.01 | S. cerevisiae deletion strains, locus YKR001C, strain vps1, stronger effect = lower value 1.03 | S. cerevisiae deletion strains, locus YLR039C, strain RIC1, stronger effect = lower value 1.06 | S. cerevisiae deletion strains, locus YLR058C, strain SHM2, stronger effect = lower value 1.02 | S. cerevisiae deletion strains, locus YLR102C, strain apc9, stronger effect = lower value 1.01 | S. cerevisiae deletion strains, locus YLR262C, strain YPT6, stronger effect = lower value 1.02 | S. cerevisiae deletion strains, locus YLR268W, strain sec22, stronger effect = lower value 0.997 | S. cerevisiae deletion strains, locus YLR330W, strain CHS5, stronger effect = lower value 1.02 | S. cerevisiae deletion strains, locus YLR342W, strain FKS1 (second series), stronger effect = lower value 1.08 | S. cerevisiae deletion strains, locus YLR371W, strain rom2, stronger effect = lower value 1.02 | S. cerevisiae deletion strains, locus YLR418C, strain cdc73, stronger effect = lower value 0.989 | S. cerevisiae deletion strains, locus YML016C, strain PPZ1, stronger effect = lower value 1.01 | S. cerevisiae deletion strains, locus YML032C, strain rad52, stronger effect = lower value 1.03 | S. cerevisiae deletion strains, locus YML124C, strain tub3, stronger effect = lower value 1.01 | S. cerevisiae deletion strains, locus YMR078C, strain ctf18, stronger effect = lower value 1.02 | S. cerevisiae deletion strains, locus YMR223W, strain ubp8, stronger effect = lower value 1.03 | S. cerevisiae deletion strains, locus YMR263W, strain SAP30, stronger effect = lower value 1.01 | S. cerevisiae deletion strains, locus YMR307W, strain GAS1, stronger effect = lower value 1.06 | S. cerevisiae deletion strains, locus YNL067W, strain RPL9B, stronger effect = lower value 1.01 | S. cerevisiae deletion strains, locus YNL128W, strain TEP1, stronger effect = lower value 0.967 | S. cerevisiae deletion strains, locus YNL153C, strain GIM3, stronger effect = lower value 1 | S. cerevisiae deletion strains, locus YNL233W, strain BNI4, stronger effect = lower value 1.02 | S. cerevisiae deletion strains, locus YNL250W, strain rad50, stronger effect = lower value 1.01 | S. cerevisiae deletion strains, locus YNL271C, strain bni1, stronger effect = lower value 1.01 | S. cerevisiae deletion strains, locus YNL298W, strain CLA4, stronger effect = lower value 1.03 | S. cerevisiae deletion strains, locus YNL307C, strain MCK1, stronger effect = lower value 1.03 | S. cerevisiae deletion strains, locus YNL322C, strain KRE1, stronger effect = lower value 1 | S. cerevisiae deletion strains, locus YNR052C, strain pop2, stronger effect = lower value 1.02 | S. cerevisiae deletion strains, locus YOL006C, strain TOP1, stronger effect = lower value 1.1 | S. cerevisiae deletion strains, locus YOL012C, strain htz1 0.785 | S. cerevisiae deletion strains, locus YOL147C, strain pex11, stronger effect = lower value 1.01 | S. cerevisiae deletion strains, locus YOR061W, strain CKA2, stronger effect = lower value 1.01 | S. cerevisiae deletion strains, locus YOR069W, strain VPS5, stronger effect = lower value 1.02 | S. cerevisiae deletion strains, locus YOR136W, strain idh2, stronger effect = lower value 1.02 | S. cerevisiae deletion strains, locus YOR144C, strain elg1, stronger effect = lower value 1.01 | S. cerevisiae deletion strains, locus YOR184W, strain ser1, stronger effect = lower value 1.05 | S. cerevisiae deletion strains, locus YOR316C, strain cot1, stronger effect = lower value 1.02 | S. cerevisiae deletion strains, locus YPL055C, strain LGE1, stronger effect = lower value 0.99 | S. cerevisiae deletion strains, locus YPL241C, strain CIN2, stronger effect = lower value 1 | S. cerevisiae deletion strains, locus YPR119W, strain clb2, stronger effect = lower value 1 | S. cerevisiae deletion strains, locus YPR141C, strain kar3, stronger effect = lower value 1.01 | S. cerevisiae deletion strains, locus YPR163C, strain tif3, stronger effect = lower value 1.03 | S. cerevisiae deletion strains, locus YPR167C, strain met16, stronger effect = lower value 1.01 | S. cerevisiae deletion strains, strain wtn01, stronger effect = lower value 1.01 | S. cerevisiae strains, strain wild type, stronger effect = lower value 1
